Three molecules from PubChem BioAssay AID602388 (National Center for Advancing Translational Sciences (NCATS), 2012) can be followed below.

Some of the results follow. Results filed as inconclusive are left out. Calls of active or inactive are those of the source. Calls come from the whole dose curve; as a rule, active = well fitted inhibition curve with a large enough effect; inconclusive = small, poorly fitted or top-dose-only effect; inactive = flat fitted curve, though single readings scatter.

Regulator of G-protein signaling 4 (Homo sapiens), sequence (P49798 whole entry, looked up, the tested form may be a part): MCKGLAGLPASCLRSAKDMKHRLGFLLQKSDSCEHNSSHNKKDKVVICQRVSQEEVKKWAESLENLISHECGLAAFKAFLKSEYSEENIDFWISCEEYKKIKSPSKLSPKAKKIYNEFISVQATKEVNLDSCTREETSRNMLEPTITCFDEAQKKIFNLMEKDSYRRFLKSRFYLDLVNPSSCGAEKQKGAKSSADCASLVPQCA

In the assay the target is Regulator of G-protein signaling 4 (Homo sapiens) (UniProt P49798). The assay can be described thus: qHTS for Inhibitors of Regulator of G Protein Signaling(RGS) 4: Hit Validation. As to conditions: RGS4 GAP activity, Transcreener GDP fluorescence polarization. From the text:
G-protein-coupled receptors (GPCRs) are well-established targets for drug discovery and development. Members of the "regulator of G-protein signaling" (RGS)-protein superfamily have recently emerged as critical modulators of specific GPCR signaling pathways. […] Combining specific RGS domain inhibitors with existing GPCR agonists should potentiate cellular responses and could also increase the specificity of action of existing therapeutics. Small molecule modulators of RGS domain activity should also have clinical utility in inhibiting or potentiating the actions of endogenous GPCR agonists. In particular, the diversity of RGS proteins with highly localized and dynamically regulated distributions in the human brain makes this family of proteins attractive targets for pharmacotherapy of central nervous system (CNS) disorders such as Parkinson's disease, schizophrenia, and anxiety. […] This assay was used to screen the NIH Molecular Libraries Small Molecule Repository (MLSMR) in order to identify a small molecule that inhibits RGS4. NIH Chemical Genomics Center [NCGC] NIH Molecular Libraries Probe Centers Network [MLPCN] MLPCN Grant: DA030555 Assay Submitter (PI): David Siderovski, University of North Carolina Chapel Hill (School of Medicine)
Two microliters of 500nM (2x working concentration) is dispensed into black medium-binding solid-bottom Kalypsys plates. Then with the Kalypsys pintool 23nl of control and compounds are transferred; the control compound is […] CCG-4986 (working concentration). […] An initial fluorescent polarization read (620 nm/688 nm) is performed on the Envision before the plate is incubated for 90 minutes at 30 deg C at a relative humidity of 80%. The plate is once more centrifuged at 1000 RPM for 15 seconds and another Envision fluorescent polarization (620 nm/688 nm) read is carried out.
Background: qHTS replaces the single test concentration by a dilution series.
As for `Cc1ccc(-c2nc3ccccn3c2Nc2c(C)cccc2C)o1`, the Potency was 10.6 µM (active).
Consider `Cc1ccc(-n2nc(-c3ccco3)cc2C(=O)NCc2cccnc2)cc1`, for which the Potency was 6.7 µM (active).
`O=C(Nc1nc(-c2ccncc2)cs1)C1COc2ccccc2O1` (stereo not drawn): the Potency was 5.32 µM (active).
